Measurements from PubChem BioAssay.
Values without a mark were called inactive. Activity calls are given as the source filed them.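 Rule for the calls, unless noted: active = inhibition above 50%; inactive = the rest.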

assay: antimalarial activity against Dd2 strain (AID 2302;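 active = growth inhibition above 50% at the single 2 µM test dose, taken to imply half-maximal potency below 2 µM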;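 note: 0% = DMSO untreated growth and 100% = chloroquine plus artemisinin killed control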); settings: P. falciparum Dd2 in RBCs, LDH growth readout, 72 h; at 2 µM; hits give high values

Row | SMILES | growth inhibition
1 | Cc1cc(NCCCCCCCCNc2cc(C)nc3ccccc23)c2ccccc2n1 | -1%
2 | CC(C)n1ncc2c(C(=O)N3CCCC4CCCCC43)cc(C3CC3)nc21 (stereo not given) | 92% (active)
3 | CCCC1CCNC(C(O)c2ccnc3ccc(OC)cc23)C1 (stereo not given) | 78% (active)
4 | CC(C)C(=O)n1ncc2c3c(N)nc(N)nc3ccc21 | 3%
5 | Oc1ccc(CCCNc2nc(NCc3cccc4ccccc34)nc(N3CCNCC3)n2)cc1 | 4%
6 | CC1N=C(N)N=C(N)N1OCc1ccccc1 (stereo not given) | 72% (active)
7 | CC(C)c1cc(N)c2cc(NC(=O)COCC(=O)Nc3ccc4nc(C(C)C)cc(N)c4c3)ccc2n1 | 95% (active)
8 | Cc1ccnc(Nc2nc(-c3ccccn3)cs2)c1 | 87% (active)
9 | NC(=O)c1cccc(C(=O)Nc2ccc(-c3cccc(-c4nc5ccc(C(F)(F)F)cc5[nH]4)c3)cc2)c1 | 86% (active)
10 | COc1ccc(CC(=O)Nc2ccc(Nc3nc(C)cc(N(C)C)n3)cc2)cc1 | 31%
11 | CC1(C)N=C(NC(=O)c2ccc([N+](=O)[O-])cc2)N=C(N)N1OCc1ccc2ccccc2c1 | 78% (active)
12 | Cc1ccc(C)c(C2CCN(CCCCNC(=O)c3ccc(NC(=O)c4ccc(Cl)cc4)cc3)CC2)c1 | 13%
13 | CCCc1ccc(NC(=O)c2ccc(CN3CCCN(Cc4cccc(O)c4)CC3)cc2)cc1 | 63% (active)
14 | Cc1[nH]c(C)c(-c2ccc(OCc3cccc(C(F)(F)F)c3)nc2)c(=O)c1Br | 97% (active)
15 | COc1ccccc1NC(=O)Nc1cccc(-c2cccc(-c3nc4ccc(C(F)(F)F)cc4[nH]3)c2)c1 | 97% (active)
16 | Cc1cc(NN=Cc2cccc(F)c2)c2ccc(F)cc2n1 | 99% (active)
17 | CN1CCc2cc(I)c(O)cc2C1Cc1ccccc1Cl (stereo not given) | 96% (active)
18 | O=C(/C=C/c1ccc(Cl)c(Cl)c1)NCCCCCN1CCN(C(=O)Nc2ccc(Cl)c(C(F)(F)F)c2)CC1 | -3%
19 | CCN1CCC(N(Cc2ccc(-c3ccc(C(F)(F)F)cc3)cc2)C(=O)Cn2c(CCc3cccc(F)c3F)cc(=O)c3ccccc32)C1 (stereo not given) | 84% (active)
20 | Cc1cc2nc(-c3ccc(/C=C/C(=O)NCc4ccc(Cl)c(Cl)c4)cc3)[nH]c2cc1C | 83% (active)

Row | SMILES | growth inhibition
21 | CC(=O)Nc1cccc(CNCc2ccc(-c3cnc(N4CCCC(C)(C)C4)nc3)cc2)c1 | 75% (active)
22 | Cc1cc(NCCc2ccccc2)nc(/N=C(\N)Nc2ccccc2Cl)n1 | 7%
23 | CC(C)CC(NC(=O)c1cccc(OCCN2CCOCC2)c1)C(=O)NC(/C=N/NC(=O)c1ccccc1)CCc1ccccc1 (stereo not given) | 88% (active)
24 | CC(C)(C)c1cc(C(=O)Nc2ccc(C(=N)N)cc2)c(O)c(C(C)(C)C)c1 | 88% (active)
25 | Cc1ccc2c(NN=Cc3ccc(N(C)C)cc3)cc(C)nc2c1 | 46%
26 | CC1CCCN(S(=O)(=O)c2cc(Br)cc3c2N(C(=O)C2CC2)CC3)C1 (stereo not given) | 70% (active)
27 | Cc1cc(OCCCN2CCCCC2)ccc1NC(=O)COc1ccc(Cl)cc1C(=O)c1cc(C#N)cc(C(F)(F)F)c1 | 7%
28 | CCCCCCN1CCC(NCc2cccc([N+](=O)[O-])c2)CC1 | 16%
29 | CCCCCN1CCCN(Cc2cccc(NC(=O)c3ccc(Cl)c(Cl)c3)c2)CC1 | 28%
30 | CCc1c(CCNCCCCCCNCCc2ccc([N+](=O)[O-])cc2)ccc(OC)c1OC | 2%
31 | Cc1cc(-c2ccc(NC(=O)N3CCc4cc(Br)c(N5CCN(C)CC5)cc43)cc2)ccc1C#N | 56% (active)
32 | COc1ccccc1C1CCN(C2CCC(NC(=O)/C=C/c3cc(F)cc(C(F)(F)F)c3)CC2)CC1 (stereo not given) | 57% (active)
33 | O=[N+]([O-])c1cccc(-c2nc(-c3ccc(Br)cc3)[nH]c2-c2ccc(Br)cc2)c1 | 44%
34 | COc1ccccc1-c1ccc(CNC(=O)C(CN2CCN(C)CC2)c2ccccc2)cc1 (stereo not given) | 4%
35 | CCNS(=O)(=O)c1ccc(Oc2ccc([N+](=O)[O-])cc2)cc1 | 85% (active)
36 | CCOc1cc2ncnc(Nc3ccc(OCc4ccccc4Br)c(OC)c3)c2cc1OCC | 82% (active)
37 | Cc1onc(-c2ccccc2Cl)c1C(=O)Nc1cc(Cl)c(Cl)cc1Cl | 57% (active)
38 | Cc1cc(OCC(=O)Nc2ccc(-c3nc4ccccc4[nH]3)cc2)cc(C)c1Cl | 0%
39 | COc1cc(Cc2cnc(N)nc2N)ccc1OCc1ccc(NC(C)=O)cc1 | 0%
40 | CCn1c(CN2CCN(Cc3ccccc3)CC2)nc2cc(NC(=O)c3cccs3)ccc21 | 95% (active)

assay: HepG2 cytotoxicity, primary screen, cytotoxicity control for P. falciparum antimalarial project, cell-based, ATP luminescence (AID 2303); settings: HepG2 viability, 24-48 h, at 10 µM, hits give high values;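 note: 0% = DMSO wells and 100% = digitonin-killed cells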

Row | SMILES | inhibition
41 | Cc1cc(NCCCCCCCCNc2cc(C)nc3ccccc23)c2ccccc2n1 | 59% (active)
42 | CC(C)n1ncc2c(C(=O)N3CCCC4CCCCC43)cc(C3CC3)nc21 (stereo not given) | 7%
43 | CCCC1CCNC(C(O)c2ccnc3ccc(OC)cc23)C1 (stereo not given) | -15%
44 | CC(C)C(=O)n1ncc2c3c(N)nc(N)nc3ccc21 | 0%
45 | Oc1ccc(CCCNc2nc(NCc3cccc4ccccc34)nc(N3CCNCC3)n2)cc1 | 9%
46 | CC1N=C(N)N=C(N)N1OCc1ccccc1 (stereo not given) | 62% (active)
47 | CC(C)c1cc(N)c2cc(NC(=O)COCC(=O)Nc3ccc4nc(C(C)C)cc(N)c4c3)ccc2n1 | -8%
48 | Cc1ccnc(Nc2nc(-c3ccccn3)cs2)c1 | 45%
49 | NC(=O)c1cccc(C(=O)Nc2ccc(-c3cccc(-c4nc5ccc(C(F)(F)F)cc5[nH]4)c3)cc2)c1 | 74% (active)
50 | COc1ccc(CC(=O)Nc2ccc(Nc3nc(C)cc(N(C)C)n3)cc2)cc1 | 17%
51 | CC1(C)N=C(NC(=O)c2ccc([N+](=O)[O-])cc2)N=C(N)N1OCc1ccc2ccccc2c1 | 64% (active)
52 | Cc1ccc(C)c(C2CCN(CCCCNC(=O)c3ccc(NC(=O)c4ccc(Cl)cc4)cc3)CC2)c1 | 15%
53 | CCCc1ccc(NC(=O)c2ccc(CN3CCCN(Cc4cccc(O)c4)CC3)cc2)cc1 | 51% (active)
54 | Cc1[nH]c(C)c(-c2ccc(OCc3cccc(C(F)(F)F)c3)nc2)c(=O)c1Br | 37%
55 | COc1ccccc1NC(=O)Nc1cccc(-c2cccc(-c3nc4ccc(C(F)(F)F)cc4[nH]3)c2)c1 | 21%
56 | Cc1cc(NN=Cc2cccc(F)c2)c2ccc(F)cc2n1 | 2%
57 | CN1CCc2cc(I)c(O)cc2C1Cc1ccccc1Cl (stereo not given) | -7%
58 | O=C(/C=C/c1ccc(Cl)c(Cl)c1)NCCCCCN1CCN(C(=O)Nc2ccc(Cl)c(C(F)(F)F)c2)CC1 | 22%
59 | CCN1CCC(N(Cc2ccc(-c3ccc(C(F)(F)F)cc3)cc2)C(=O)Cn2c(CCc3cccc(F)c3F)cc(=O)c3ccccc32)C1 (stereo not given) | 43%
60 | Cc1cc2nc(-c3ccc(/C=C/C(=O)NCc4ccc(Cl)c(Cl)c4)cc3)[nH]c2cc1C | 32%

Row | SMILES | inhibition
61 | CC(=O)Nc1cccc(CNCc2ccc(-c3cnc(N4CCCC(C)(C)C4)nc3)cc2)c1 | 10%
62 | Cc1cc(NCCc2ccccc2)nc(/N=C(\N)Nc2ccccc2Cl)n1 | 20%
63 | CC(C)CC(NC(=O)c1cccc(OCCN2CCOCC2)c1)C(=O)NC(/C=N/NC(=O)c1ccccc1)CCc1ccccc1 (stereo not given) | -5%
64 | CC(C)(C)c1cc(C(=O)Nc2ccc(C(=N)N)cc2)c(O)c(C(C)(C)C)c1 | 4%
65 | Cc1ccc2c(NN=Cc3ccc(N(C)C)cc3)cc(C)nc2c1 | -9%
66 | CC1CCCN(S(=O)(=O)c2cc(Br)cc3c2N(C(=O)C2CC2)CC3)C1 (stereo not given) | -14%
67 | Cc1cc(OCCCN2CCCCC2)ccc1NC(=O)COc1ccc(Cl)cc1C(=O)c1cc(C#N)cc(C(F)(F)F)c1 | 23%
68 | CCCCCCN1CCC(NCc2cccc([N+](=O)[O-])c2)CC1 | -2%
69 | CCCCCN1CCCN(Cc2cccc(NC(=O)c3ccc(Cl)c(Cl)c3)c2)CC1 | 30%
70 | CCc1c(CCNCCCCCCNCCc2ccc([N+](=O)[O-])cc2)ccc(OC)c1OC | 35%
71 | Cc1cc(-c2ccc(NC(=O)N3CCc4cc(Br)c(N5CCN(C)CC5)cc43)cc2)ccc1C#N | 100% (active)
72 | COc1ccccc1C1CCN(C2CCC(NC(=O)/C=C/c3cc(F)cc(C(F)(F)F)c3)CC2)CC1 (stereo not given) | 92% (active)
73 | O=[N+]([O-])c1cccc(-c2nc(-c3ccc(Br)cc3)[nH]c2-c2ccc(Br)cc2)c1 | 6%
74 | COc1ccccc1-c1ccc(CNC(=O)C(CN2CCN(C)CC2)c2ccccc2)cc1 (stereo not given) | 3%
75 | CCNS(=O)(=O)c1ccc(Oc2ccc([N+](=O)[O-])cc2)cc1 | 1%
76 | CCOc1cc2ncnc(Nc3ccc(OCc4ccccc4Br)c(OC)c3)c2cc1OCC | 1%
77 | Cc1onc(-c2ccccc2Cl)c1C(=O)Nc1cc(Cl)c(Cl)cc1Cl | 3%
78 | Cc1cc(OCC(=O)Nc2ccc(-c3nc4ccccc4[nH]3)cc2)cc(C)c1Cl | 5%
79 | COc1cc(Cc2cnc(N)nc2N)ccc1OCc1ccc(NC(C)=O)cc1 | 9%
80 | CCn1c(CN2CCN(Cc3ccccc3)CC2)nc2cc(NC(=O)c3cccs3)ccc21 | 0%
